This is an account of results in PubChem BioAssay (NCATS).

Assay [1] is described as follows: Quantitative High-Throughput drug screen in 47 multiple myeloma cell lines against the NCATS MIPE library collection: ARP1_JJKsccF8 cell viability assay (AID 1918928; also: nearly all actives have a fitted effect of over 40% in size). The essentials: (§1)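 ATP readout (CellTiter-Glo), 48 h drug incubation, 37 °C/5% CO2, 500 cells per well; normalisation to DMSO (100%) and media-only (0%) controls.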
The nature of assay [2]: Quantitative High-Throughput drug screen in 47 multiple myeloma cell lines against the NCATS MIPE library collection: ARD_JJKsccE7 cell viability assay (AID 1918929). The essentials:
(§2)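 CellTiter-Glo ATP luminescence gave viability after 48 h compound treatment at 37C of 500 multiple myeloma cells per well. Normalisation used DMSO-only wells as 100% and media-only wells as 0% viability; primary qHTS of approved and investigational drugs.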

Assay [3] can be described thus: Quantitative High-Throughput drug screen in 47 multiple myeloma cell lines against the NCATS MIPE library collection: Karpas620_DSMZ cell viability assay (AID 1918959). Also: nearly all actives have a fitted effect of over 30% in size. The essentials:
(§3)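 Inhibition of cell viability is measured here. Each line was plated at 500 cells per well, treated with MIPE 4.0 drugs, kept 48 hours at 37C, then assayed for ATP content by CellTiter-Glo luminescence.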

Assay [4] is described as follows: Quantitative High-Throughput drug screen in 47 multiple myeloma cell lines against the NCATS MIPE library collection: JIM3_ECACC cell viability assay (AID 1918963; also: nearly all actives have a fitted effect of over 35% in size). The essentials:
as §3

Assay [5] can be described thus: Quantitative High-Throughput drug screen in 47 multiple myeloma cell lines against the NCATS MIPE library collection: JIM1_ECACC cell viability assay (AID 1918964). The essentials: as §2
Assay [6] can be described thus: Quantitative High-Throughput drug screen in 47 multiple myeloma cell lines against the NCATS MIPE library collection: Karpas417_ECACC cell viability assay (AID 1918961). Particulars: Karpas417 myeloma viability, CellTiter-Glo ATP luminescence, 48 h; viability (% of DMSO): at 45.8 µM (top of the series). The essentials: (§4)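 qHTS of the MIPE 4.0 collection: 500 myeloma cells/well, 48 h drug exposure at 37C in 5% CO2, then CellTiter-Glo for 5 min at room temperature before luminescence reading.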
For orientation: In ATP-based viability assays light output follows the ATP content of the culture.

A short description of assay [7]: Quantitative High-Throughput drug screen in 47 multiple myeloma cell lines against the NCATS MIPE library collection: KHM11_PLB cell viability assay (AID 1918962). Also: nearly all actives have a fitted effect of over 35% in size. The essentials:
as §3

Assay [8] in a line: Quantitative High-Throughput drug screen in 47 multiple myeloma cell lines against the NCATS MIPE library collection: INA6_PLB cell viability assay (AID 1918965; also: nearly all actives have a fitted effect of over 55% in size). The essentials: as §4
Assay [9] in a line: Quantitative High-Throughput drug screen in 47 multiple myeloma cell lines against the NCATS MIPE library collection: JJN3_DSMZ cell viability assay (AID 1918966; also: nearly all actives have a fitted effect of over 50% in size). The essentials: as §2
Assay [10] can be described thus: Quantitative High-Throughput drug screen in 47 multiple myeloma cell lines against the NCATS MIPE library collection: KMM1_JCRB cell viability assay (AID 1918960). Also: nearly all actives have a fitted effect of over 30% in size. The essentials: as §1

Inconclusive results are not listed. Activity calls are given as the source filed them. Calls follow the shape of the dose curve; as a rule, active = well fitted curve in the direction sought with a large enough effect; inconclusive = small, poorly fitted or top-dose-only effect, or another doubt; inactive = no such curve, though single readings can be large; an effect the other way counts as inactive or inconclusive.
Potency is read from the fitted curve at half-maximal effect.

`NS(=O)(=O)c1cc2c(cc1Cl)NC(C(Cl)Cl)NS2(=O)=O` (stereo unspecified): the Potency entry in [1], in [2], in assay [3], in assay [4] and in assay [5] was “inactive” each time.
As to `Nc1nc(F)nc2c1ncn2[C@@H]1O[C@H](CO)[C@@H](O)[C@@H]1O`, the Potency in assay [1] was 264 nM (active); in assay [2], 332 nM (active); in assay [3] it was 296 nM (active); in assay [6], 46.9 nM (active); in assay [7], 187 nM (active); in assay [4] it was 662 nM (active). Further, the Potency in assay [5] was 93.5 nM (active); in [8], 166 nM (active); in assay [9], 235 nM (active).
As for `CC1=C(C(=O)O)N2C(=O)[C@@H](NC(=O)C(N)c3ccccc3)[C@H]2SC1` (stereo partly specified), the Potency entry in assay [1], in [2], in assay [3], in assay [10] and in [7] was “inactive” each time. The Potency in assay [4] was 1.7 nM (active).
Consider `CCCc1nc(C)c2c(=O)[nH]c(-c3cc(S(=O)(=O)N4CCN(CC)CC4)ccc3OCC)nn12`, for which the Potency in assay [1] was 5260 nM (active); in assay [2] it was 6620 nM (active); in assay [3], 2350 nM (active); in assay [10], 3720 nM (active); in assay [7], 9350 nM (active); in assay [4] it was 9350 nM (active). In addition, the Potency in assay [5] was 5260 nM (active); in assay [9] it was 4180 nM (active).
Regarding `CCN(CC)CCn1c(=O)c(Cc2ccc(OC)cc2)nc2ccccc21`, the Potency entry in [1], in assay [2], in assay [3], in assay [10], in [4] and in assay [5] was “inactive” each time.
In the case of `NNC(=O)c1ccncc1`, the Potency result in [1], in assay [2], in [3], in assay [10], in [7] and in assay [4] was “inactive” throughout. Further, the Potency entry in assay [5] and in assay [8] was “inactive” throughout.
For the molecule `CN1CCN(c2c(F)cc3c(=O)c(C(=O)O)cn(CCF)c3c2F)CC1`, the Potency entry in assay [1], in assay [2], in [3] and in assay [4] was “inactive” in each case.
For `Cc1cccc(N(C)C(=S)Oc2ccc3ccccc3c2)c1`, the Potency entry in [1], in assay [3], in assay [7], in assay [4], in [8] and in [9] was “inactive” throughout. Further, in assay [2], the Potency was 20900 nM (active).
`CNC(=O)c1cc(Oc2ccc(NC(=O)Nc3ccc(Cl)c(C(F)(F)F)c3)cc2)ccn1`: the Potency is 23500 nM (active) in assay [1]; 2640 nM (active) in [2]; 3320 nM (active) in assay [3]; 2960 nM (active) in assay [10]; 11800 nM (active) in assay [7]; 10500 nM (active) in assay [4]. The Potency in [8] was 13200 nM (active); in assay [9], 23500 nM (active).
On to `O=C(O)CSCC(=O)NC1CCSC1=O` (stereo unspecified), for which the Potency result in assay [1], in assay [2], in [3], in assay [7], in [4] and in assay [9] was “inactive” throughout.
In the case of `O=C(N[C@H](CO)[C@H](O)c1ccc([N+](=O)[O-])cc1)C(Cl)Cl`, the Potency result in assay [1], in assay [2], in [3], in assay [10], in [7] and in assay [4] was “inactive” throughout. The Potency entry in [8] and in [9] was “inactive” each time.
`O=NN(CCCl)C(=O)NC1CCCCC1`: the Potency result in assay [1], in [2], in assay [3], in assay [7], in assay [4] and in assay [5] was “inactive” in each case.
As for `CCN1CCCC1CNC(=O)c1cc(S(N)(=O)=O)ccc1OC` (stereo unspecified), the Potency entry in assay [1], in assay [2], in [3], in assay [10], in assay [7] and in [5] was “inactive” in each case.
Regarding `COC(=O)Nc1nc2ccc(S(=O)c3ccccc3)cc2[nH]1` (stereo unspecified), the Potency in assay [1] was 16600 nM (active); in assay [4] it was 20900 nM (active); in [8], 18700 nM (active). Moreover, the Potency entry in [3] and in assay [10] was “inactive” throughout.
As for `O=S(=O)(O)CCS`, the Potency result in [1], in [3] and in assay [10] was “inactive” throughout.
Regarding `C#CCN[C@@H]1CCc2ccccc21`, the Potency entry in assay [1], in assay [3], in [10], in [7] and in assay [4] was “inactive” each time.
As for `COc1nc(N)nc2c1ncn2[C@@H]1O[C@H](CO)[C@@H](O)[C@@H]1O`, the Potency entry in assay [1], in [3], in assay [10], in assay [4] and in [5] was “inactive” in each case. Besides, the Potency in assay [9] is 13200 nM (active).
For the molecule `Cc1nnc(C(=O)NC(C)(C)c2nc(C(=O)NCc3ccc(F)cc3)c(O)c(=O)n2C)o1`, the Potency result in [1], in [3], in [10], in [4] and in assay [8] was “inactive” each time.
With `CCOCC(O)COc1ccc(NC(=O)CC[S+](C)C)cc1` (stereo unspecified), the Potency result in assay [1], in assay [3], in assay [10], in [7], in [4] and in assay [9] was “inactive” in each case.
As to `COc1cc(NS(=O)(=O)c2ccc(N)cc2)nc(OC)n1`, the Potency entry in assay [1], in assay [3], in assay [10], in [4] and in assay [9] was “inactive” each time.
`Nc1[nH]c(=O)ncc1F`: the Potency entry in assay [1], in [3], in assay [10], in assay [4], in assay [5] and in assay [9] was “inactive” each time.
As for `Cc1nnc(NS(=O)(=O)c2ccc(N)cc2)s1`, the values for the Potency in assay [1], in [3] and in assay [10] were 20900 nM (active), 1660 nM (active) and 1180 nM (active), respectively. Also, the Potency result in [4] was “inactive”.
Turning to `C[C@]12C=CC(=O)C=C1CC[C@@H]1[C@@H]2C(=O)C[C@@]2(C)[C@H]1CC[C@]2(O)C(=O)CO`, the Potency result in assay [1], in [3], in assay [10], in [4] and in [8] was “inactive” throughout.
`CCCCOc1ccc(CC(=O)NO)cc1`: the Potency in [1] was 13200 nM (active); in assay [3] it was 18700 nM (active).
For the molecule `CC(C)C[C@H](NC(=O)[C@H](CCc1ccccc1)NC(=O)CN1CCOCC1)C(=O)N[C@@H](Cc1ccccc1)C(=O)N[C@@H](CC(C)C)C(=O)[C@@]1(C)CO1`, the Potency in assay [1] is 7.4 nM (active); in assay [3], 1 nM (active); in assay [10], 1 nM (active); in assay [7], 1 nM (active); in assay [4] it was 23.5 nM (active); in [5] it was 7.4 nM (active). Besides, the Potency in [9] is 7.4 nM (active).
For `CN1CCN(c2c(F)cc3c(=O)c(C(=O)O)cn4c3c2OCN4C)CC1`, the Potency result in assay [1], in assay [3], in assay [10], in assay [4] and in assay [9] was “inactive” each time.
